# The supplement of paper PMC11577813, “Eurasian spruce bark beetle detects lanierone using a highly expressed specialist odorant receptor, present in several functional sensillum types” (BMC Biology, 2024)
# ± gives the standard deviation of the averaged measurements.
# Tested on: (+)-trans-4-thujanol A-neuron OSN class
# Experiment: net action potential response of A-neuron (blank-subtracted) (spikes/s (Hz)); higher = stronger excitation
# Settings: 10 µg on filter paper; neuron: A neuron (large spike amplitude)
# Method: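 Single sensillum recordings from antennal olfactory sensilla of live adult Ips typographus. Each compound was 10 µg in paraffin oil on filter paper, delivered as a 0.5 s puff. Net response = spikes in the first 0.5 s of response minus the 0.5 s pre-stimulus count, doubled to give Hz, with blank response subtracted. Values are for the large-spike A-neuron class of each of seven sensillum types that co-house the lanierone B-neuron; N = 1-4 sensilla, averaged.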
row,Compound,net action potential response
1,O=Cc1ccccc1 [Benzaldehyde],-0.5 ± 1.9
2,C=CCc1ccc(OC)cc1 [Estragole],1 ± 2
3,Cc1ccccc1 [Toluene],0.5 ± 2.5
